# FUS yeast rescue = suppressors of FUS proteinopathy in yeast; 390,000 compounds, 0.24% hits; Potency, µM (titrated, usually from 76.6 µM), usual class: activators; S. cerevisiae FUS-expressing, growth rescue, OD600, 24 h;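 also: plate controls were DMSO vehicle for no effect and reference control for full effect; nearly all actives have a fitted effect of over 55% in size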
#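 Yeast FUS proteinopathy model; galactose-induced FUS (2%), starting OD 0.005. Cpds in dilution series, 24hr, 30C, 99% humidity. Abs 600 nm growth. Pos ctrl CP55940 (top 92uM final); neg ctrl DMSO.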
# aSyn rescue = rescues yeast growth from alpha-synuclein toxicity | Yeast expressing alpha-synuclein, growth rescue, BacTiter-Glo, 24 h | Potency, µM (top dose mostly 46.1 µM), for the others: at the top dose growth rescue (activation), hits mostly activators | 370,000 compounds, 0.14% hits | AID 652106; also: % of control where 0% means no effect; nearly all actives have a fitted effect of over 65% in size
#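 Rescue of yeast growth: cells expressing toxic alpha-synuclein, induced in galactose at OD600 0.02, incubated with compound 24 h at 30 C. ATP luminescence quantified growth; inhibitors of toxicity appear as activators.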
# Abeta yeast res = compounds reversing amyloid beta toxicity in yeast. yeast expressing A-beta42, growth rescue, OD600, 48 h; response scale: 0% DMSO, 100% iron-clioquinol control. 410,000 compounds, 0.063% hits. AID 1347071. Potency, µM (top dose mostly 46.1 µM), most hits filed as activators; also: nearly all actives have a fitted effect of over 55% in size
#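 Growth rescue measured by 600 nm absorbance after 48 h yeast culture at 30 C with compound. Values normalized between DMSO and an equimolar ferric chloride plus clioquinol control.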
# TDP43 rescue = rescues yeast growth from TDP-43 toxicity | AID 652104 | 410,000 compounds, 1.8% hits | Potency, µM (doses to about 46.1 µM), for inactives: at the highest dose growth rescue (activation), actives largely listed as activators | TDP-43 expressing yeast growth rescue, BacTiter-Glo, 24 h; also: % of control where 0% means no effect; nearly all actives have a fitted effect of over 50% in size
#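 Yeast expressing TDP-43 (pregrown in raffinose, seeded at OD600=0.02 in galactose medium) exposed to compounds 24 hr at 30 deg C. Growth read by BacTiter-Glo luminescence; rescue of toxicity appears as increased signal.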
# * marks the source's active call; other numbers are inactive results; i = inactive; ? = inconclusive; · = no result shown; [ ] = another dose, or the depositor's remark. This is a sample that favours compounds with a hit; in the whole collection about 2.1% have one here. Calls follow the shape of the dose curve; as a rule, active = well fitted curve in the direction sought with a large enough effect; inconclusive = small, poorly fitted or top-dose-only effect, or another doubt; inactive = no such curve, though single readings can be large; an effect the other way counts as inactive or inconclusive. Potency is read from the fitted curve at half-maximal effect.
SMILES,FUS yeast rescue,aSyn rescue,Abeta yeast res,TDP43 rescue
CC1(NC(=O)CSc2nnc(-c3ccco3)n2Cc2ccccc2)CCS(=O)(=O)C1 (configuration not stated),i,3%,i,14%
Cc1onc(-c2ccccc2)c1-c1ccnc(N)n1,i,?,i,10%
O=C(COC(=O)/C=C/c1ccc([N+](=O)[O-])cc1)NNC(=O)c1ccccc1,i,7%,i,?
O=C(NCCO)c1ccc2nc(Cc3cccc(Cl)c3)oc2c1,i,3%,i,19%
COc1ccc(C2=NN(C(=O)CSc3nc4ncc(Cl)cc4[nH]3)C(c3ccco3)C2)cc1 (configuration not stated),?,0%,i,35µM*
O=C1c2ccccc2C(=O)N1CCc1csc(-c2ccccc2)n1,i,?,i,13µM*
N#Cc1ccc(-c2ccco2)nc1SCc1ccccc1,i,0%,i,15%
COc1cccc(N2CCN(C(=O)C3CCN(S(=O)(=O)c4ccc5c(c4)CC(C)N5C(C)=O)CC3)CC2)c1 (configuration not stated),14µM*,7%,·,19%
Cc1ccc(CNC(=O)c2ccc3oc(=O)n(Cc4ccccc4)c3c2)cc1,i,·,i,20%
CCOc1cc2c(cc1O)CCC1C2CCC2(C)C(O)CCC12 (configuration not stated),·,1%,i,16µM*
CN(CC(=O)NCc1ccc(F)cc1)S(=O)(=O)c1ccc2[nH]c3c(c2c1)CCCC3,i,·,i,-5%
Cc1ccccc1OCCC(=O)Nc1ccc(F)c(Cl)c1,i,-5%,i,14µM*
O=C(Nc1ccc(Oc2ccccc2)cc1)C1CC1,i,-29%,i,5.6µM*
CCCCc1c(C)c2cc(C)ccc2[nH]c1=O,i,3%,i,10µM*
CC(=O)Nc1ccc(C(=O)CCl)cc1,i,-23%,i,10µM*
O=C(Nc1ccc(F)c(Cl)c1)C1CCCC1,i,-20%,i,-23%
COc1ccc(C(=O)Oc2ccc(/C=N/O)cc2)cc1,i,·,i,10µM*
CCn1c(SCc2nc(-c3ccccc3)no2)nnc1-c1cccs1,i,6%,i,13µM*
Cc1ccc(S(=O)(=O)N[C@@H](Cc2ccccc2)C(=O)CCl)cc1,i,-39%,i,3.2µM*
Cc1ccc(-n2cc(CN3CCNC(=O)CC3)c(-c3cccc(C)c3)n2)cc1,i,1%,i,5%
CC(C)(C)c1cc2nc(NCc3cccc(Cl)c3)ccn2n1,i,?,?,25µM*
COc1ccc(NC(=O)N(Cc2cc3ccc(OC)cc3[nH]c2=O)CC2CCCO2)cc1 (configuration not stated),i,2%,i,-14%[9.22 µM]
COCC(=O)Nc1nc2ccccc2s1,i,-3%,i,-11%
COc1ccc(Br)cc1S(=O)(=O)NCCc1cccs1,i,?,i,20µM*
Cc1ccccc1NC(=O)C1CCCN(S(=O)(=O)c2ccc(-n3cnnn3)cc2)C1 (configuration not stated),i,0%,i,-19%
SMILES,FUS yeast rescue,aSyn rescue,Abeta yeast res,TDP43 rescue
COc1ccc(CCNc2nccn(-c3ccc(C)c(C)c3)c2=O)cc1OC,i,·,i,0%
COc1ccc2c(CC(=O)Nc3ncc(C)s3)coc2c1,i,-8%,i,·
CC1CCN(c2ccccc2NC(=S)NC(=O)C(C)(C)C)CC1,i,-3%,13µM*,?
COc1ccc2c(C)nc(N/C(N)=N/S(=O)(=O)c3ccc(C)cc3)nc2c1,i,1%,i,3%
O=[N+]([O-])c1ccc(NN=Cc2ccccc2O)nc1,i,25%,i,22µM*
CCn1cc(C(=O)OCC(=O)OC2CC(C)CCC2C(C)C)c(=O)c2ccc(C)nc21 (configuration not stated),?,0%,i,22µM*
CCn1c(CNC(=O)c2cccc(C)c2)nnc1SCC(=O)NC1=NCCS1,i,0%,i,-2%
OC[C@@H]1CN(Cc2ccccc2)C[C@H](n2cnc3c(N4CCN(c5ccccc5)CC4)ncnc32)O1,20µM*,27%,i,17%
COc1cccc(OC)c1-c1nn2c(-c3ccco3)nnc2s1,i,·,i,-2%
O=C(C1COc2ccccc2O1)N1CCN(c2nc3ccc([N+](=O)[O-])cc3s2)CC1 (configuration not stated),i,-6%,i,?
CC(=O)Nc1nc(-c2ccc(Cl)cc2)nc(C)c1C(C)=O,i,0%,i,35µM*
CC(C)CCNc1nc(Nc2ccccc2)c2cnn(C)c2n1,?,·,i,18µM*
COc1cc(-c2coc3c(C(=O)NC4CCCCC4)cccc23)ccc1O,?,-15%,i,35µM*
COc1cc(-c2noc(C)c2C(=O)NCc2ccc3c(c2)OCO3)cc(OC)c1OC,i,0%,i,29%
COCC1CCN(Cc2c(C(=O)N3CCc4ccccc4C3)nc3ccc(Cl)cn23)C1 (configuration not stated),7.1µM*,8%,i,7%
Cc1cccc(C)c1OCCn1nnc2ccccc21,i,14%,i,18µM*
CC[C@]12c3[nH]c4ccccc4c3CCN1C(=O)C(CC(=O)NC/C=C(\C)CCC=C(C)C)C[C@@H]2C(=O)N1CCN(C(=O)C2CC2)CC1 (some centres not stated),18µM*,-10%,i,0%
O=C(CCCOc1ccc(Cl)cc1Cl)N/N=C/c1ccccc1,·,12%,i,0%
CCOC(=O)C1C(=O)C=C(c2ccc([N+](=O)[O-])cc2)CC1c1ccccc1 (configuration not stated),i,9%,i,20µM*
Cn1nnnc1N=N/C(=N/Nc1ccccc1)c1ccccc1,i,3.2µM*,?,?
Cc1cc(O)c(C(c2cccc(Cl)c2)N2CCN(c3ccccc3)CC2)c(=O)n1Cc1ccco1 (configuration not stated),i,·,i,5%
Cn1c(N)c(C(=O)COC(=O)CNC(=O)c2ccccc2Cl)c(=O)n(C)c1=O,i,1%,i,5%
CCOC(=O)c1cc(-c2ccccc2)n(CC(=O)Nc2cccc(OC)c2)c1C,·,2%,i,9%
Cc1cc(NCc2ccccn2)n2nc(C)c(-c3ccc(Cl)cc3)c2n1,i,3%,i,7.1µM*
Cc1ccc(NC(=O)C2CCCN2C(=O)OCc2ccccc2)c(O)c1 (configuration not stated),i,11%,i,2%
SMILES,FUS yeast rescue,aSyn rescue,Abeta yeast res,TDP43 rescue
Cc1cccc(N2CCN(C(=O)C3(S(=O)(=O)c4ccc(Cl)cc4)CC3)CC2)c1C,?,0%,i,35µM*
Cc1csc(SCC(=O)Nc2nc(-c3ccccc3)cs2)n1,i,-2%,i,14µM*
COc1ccc(-c2noc(N3CCC(C(=O)Nc4ccc(C)c(F)c4)CC3)n2)cc1OC,i,·,i,14%
COc1cccc(N/C=C/C(=O)c2ccc(OC)c(OC)c2)c1,i,?,i,2%
NC(=O)c1cc(N2C(=O)C3CC=CCC3C2=O)ccc1N1CCCCC1 (configuration not stated),i,-1%,i,1%
COc1ccc(OCCCC(=O)NCc2ccco2)cc1,i,3%,i,-4%
O=C(N/N=C/c1ccc(N2CCOCC2)cc1)c1ccccc1OCCOc1ccccc1,i,4%,i,25µM*
Cc1cccc(Cn2c(-c3cccc(Br)c3)nc3ccccc32)c1,i,·,i,14µM*

# Assay outcomes from PubChem.
